Data reported in article PMC4336329 (PLoS ONE, 2015).
Hit rate of the full screen: of about 310,000 compounds, about 2,200 (0.71%) showed an effect of 50% or more. The effect is printed as a negative number. Only a selection was taken, and strong results are over-represented in it overall.

Each molecule was assayed against human ether-à-go-go-related gene (hERG) potassium channel (human, UniProt Q12809) (assay: primary screen, population patch clamp on CHO cells stably expressing hERG; higher = less effect of the substance).
Experimental: Briefly, Chinese hamster ovary (CHO) cells stably expressing the hERG channel were dislodged from tissue culture flasks and dispensed into PPC plates. […] During the recording, background leak currents were estimated by a 100 ms step to -80 mV from an initial holding potential of -70 mV and subtracted from the subsequent current measurement. The campaign was conducted in two phases using slight differences in recording protocol. In the first phase, the initial voltage pulse used a 100 ms step to -30 mV from a holding potential of -70 mV, a 2 s conditioning step to +25 mV, and a 2 s test step to -30 mV. During the second phase of the screen, the potential during the conditioning step was raised to +45 mV. In both phases of the campaign, a secondary voltage pulse was applied using the same parameters as the second phase initial pulse. The initial and secondary pulses were applied in the absence of compound, and upon application of 1 μM and 10 μM test concentrations. Small molecule effects on hERG current density were quantified by […].

human ether-à-go-go-related gene (hERG) potassium channel, sequence (Q12809 whole entry, looked up): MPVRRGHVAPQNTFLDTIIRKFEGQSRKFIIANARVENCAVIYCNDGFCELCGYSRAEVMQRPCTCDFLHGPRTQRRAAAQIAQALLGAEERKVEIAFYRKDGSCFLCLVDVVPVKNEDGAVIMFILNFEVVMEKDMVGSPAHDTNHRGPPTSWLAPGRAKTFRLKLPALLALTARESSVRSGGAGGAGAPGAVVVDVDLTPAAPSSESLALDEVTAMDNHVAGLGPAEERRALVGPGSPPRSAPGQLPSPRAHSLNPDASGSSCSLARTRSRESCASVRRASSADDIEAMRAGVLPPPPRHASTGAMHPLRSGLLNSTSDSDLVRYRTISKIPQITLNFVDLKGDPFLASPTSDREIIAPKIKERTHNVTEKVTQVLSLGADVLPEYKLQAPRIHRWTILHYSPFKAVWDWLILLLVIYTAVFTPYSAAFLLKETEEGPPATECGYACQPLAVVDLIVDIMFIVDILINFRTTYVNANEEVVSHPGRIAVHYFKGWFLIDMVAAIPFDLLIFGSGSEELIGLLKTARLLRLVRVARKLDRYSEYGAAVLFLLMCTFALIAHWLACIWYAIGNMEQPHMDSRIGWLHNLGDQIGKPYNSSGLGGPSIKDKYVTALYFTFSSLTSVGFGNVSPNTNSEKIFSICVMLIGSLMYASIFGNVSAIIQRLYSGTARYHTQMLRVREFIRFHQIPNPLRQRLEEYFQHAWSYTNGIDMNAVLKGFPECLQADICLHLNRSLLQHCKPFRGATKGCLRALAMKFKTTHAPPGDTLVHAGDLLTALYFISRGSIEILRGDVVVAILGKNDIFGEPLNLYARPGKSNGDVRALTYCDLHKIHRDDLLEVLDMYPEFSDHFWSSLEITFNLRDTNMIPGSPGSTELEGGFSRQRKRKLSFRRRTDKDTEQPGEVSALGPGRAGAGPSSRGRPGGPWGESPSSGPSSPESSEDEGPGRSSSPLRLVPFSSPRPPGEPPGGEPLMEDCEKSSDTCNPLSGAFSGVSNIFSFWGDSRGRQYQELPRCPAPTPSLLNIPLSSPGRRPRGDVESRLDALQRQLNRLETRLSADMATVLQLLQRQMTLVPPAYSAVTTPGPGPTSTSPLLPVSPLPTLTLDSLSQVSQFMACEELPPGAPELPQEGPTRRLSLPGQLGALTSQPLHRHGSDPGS

Row | Compound | hERG current change (%, negative = inhibition) at 1uM
1 | O=C(NCc1ccccc1)c1cnc(-c2ccccn2)nc1C(F)(F)F | 9.39%
2 | CCc1ccc(-n2nc3cc(C)c(N)cc3n2)cc1 | 13.3%
3 | Cc1ccc(-n2nc(C(=O)O)cc2-c2ccc(Cl)cc2)cc1 | 8.61%
4 | Cc1ccc(C)n1-c1ccc(C(=O)Nc2ccccc2F)cc1 | 10.7%
5 | CCOCCn1c(=O)c2c(nc3n2CC(C)CN3CCc2ccccc2)n(C)c1=O (stereo not drawn) | -58.9%
6 | Clc1ccc2c(c1)C(c1ccccc1Cl)=NCc1nnc(N3CCN(CCSc4ccccc4)CC3)n1-2.O.O=C(O)/C=C/C(=O)O | -10.8%
7 | CNC(=O)C(=O)NCCN1CCN(C(=O)c2ccc([N+](=O)[O-])cc2)CC1 | 9.09%
8 | O=[N+]([O-])c1cc([N+](=O)[O-])c(Oc2cc(Cl)cc(Cl)c2)cc1NN1CCCCC1 | 11.6%
9 | CCOC(=O)C1(Cc2cccc(OC)c2)CCN(CC2CC=CCC2)CC1 (stereo not drawn) | -50.6%
10 | CN(C)C(C)(C)C#CCC(c1ccccc1)c1ccccc1.Cl | 5.49%
11 | COC(=O)C1=C(c2cc3ccccc3o2)C[C@@H]2CC[C@H]1N2C(=O)NC1CCCCC1 | -7.33%
12 | Fc1ccc(CN2CCCCCCC2)c(F)c1 | 14.2%
13 | COc1ccc(NC(=O)C2CCCN(S(=O)(=O)c3ccc(Cl)cc3)C2)cc1OC (stereo not drawn) | 10.9%
14 | CCN(CC)CCNC(=O)c1[nH]c2ccc(OCc3ccccc3)cc2c1C | -61.3%
15 | CCCn1c2ccccc2c2cnn(CC(=O)NCCOC)c(=O)c21 | 6.19%
16 | Br.Nc1nc(-c2ccc(Br)cc2)cs1 | -2.25%
17 | CCN(CC)S(=O)(=O)c1ccc(S(=O)(=O)N2CCN(CCC#N)CC2)cc1 | 8.96%
18 | Cc1ccc(Nc2nc(NCCCN3CCOCC3)nc(N)c2[N+](=O)[O-])cc1 | -56.2%
19 | O=C(O)C(=O)O.c1ccc(-c2ccccc2OCCCCN2CCCCCC2)cc1 | -48.2%
20 | COCCNC(=O)c1cccc(OC2CCN(Cc3ccc(F)c(OC)c3)CC2)c1 | 4.26%
21 | CCC1CCCCN1CCCNC(=O)c1cn(CC)c2ccc(S(=O)(=O)N(C)C3CCCCC3)cc2c1=O (stereo not drawn) | -75.5%
22 | O=C(c1ccc2c(=O)n(Cc3ccccc3Cl)c(=S)[nH]c2c1)N1CCOCC1 | 13%

Row | Compound | hERG current change (%, negative = inhibition) at 1uM
23 | Cc1ccc(Cl)c2sc(N3CCN(C(=O)c4ccco4)CC3)nc12 | -0.903%
24 | COc1ccc(CNC(=O)CSc2n[nH]c(N)n2)cc1 | 14.9%
25 | COc1cccc(COC(=O)C2CCN(S(=O)(=O)c3ccc(Cl)cc3)CC2)c1OC | 5.7%
26 | COc1ccc(OC)c(CN2CCN(Cc3cc(=O)oc4cc(O)ccc34)CC2)c1 | -67%
27 | CC1(C)CC(=O)CC2(C1)NCC(c1ccccc1)c1c2[nH]c2ccccc12.Cl (stereo not drawn) | -83.4%
28 | COc1cc(NC(=O)c2sc3nc(C)nc(N4CCOCC4)c3c2C)cc(OC)c1OC | 30.1%
29 | N#Cc1c(NC(=O)CCCN2C(=O)c3ccccc3C2=O)oc(-c2ccccc2)c1-c1ccccc1 | -0.65%
30 | Brc1ccccc1OCCCCN1CCCCC1 | -1.28%
31 | Cc1ccc(NC(=O)c2cc(N3C(=O)CCC3=O)ccc2N2CCOCC2)cc1 | 5.52%
32 | Cc1cc(=O)nc2c3ccccc3n(CC(=O)NCCCN3CCCC3=O)n12 | 10.4%
33 | O=C(N/N=C/c1c(O)ccc2ccccc12)c1cccc(C(F)(F)F)c1 | 13.9%
34 | O=C(N/N=C(/c1ccccc1)c1ccncc1)c1ccc2c(c1)OCO2 | 2.11%
35 | CCn1c2nc(SCCN3CCOCC3)nnc2c2cc(C)cc(C)c21 | -69.2%
36 | COc1ccc(CC2(CO)CCN(Cc3cccnc3)CC2)cc1 | 1.4%
37 | CCN(CC1CCCN(CCc2cccc(OC)c2)C1)C(=O)c1ccoc1C (stereo not drawn) | -27.8%
38 | CN=C1c2c(-c3ccccc3)c3cc(OC)ccc3n2CCN1C.Cl | -31.6%
39 | CSc1ccc(CN2CCN(C(=O)c3ccc([N+](=O)[O-])cc3)CC2)cc1.O=C(O)C(=O)O | -78.1%
40 | Cc1ccc2c(CC(=O)N(C)c3c(N)n(Cc4ccccc4)c(=O)[nH]c3=O)coc2c1 | 8.06%
41 | CCCn1c(=O)c(C(=O)Nc2ccccc2C(=O)OCC)c(O)c2ccccc21 | 16.2%
42 | Cc1oc(-c2cccc(F)c2)nc1CN1CCCCC1CCn1cccn1 (stereo not drawn) | -40.1%
43 | Cc1ccc(OCC(O)CNC2CCCC2)cc1C.Cl (stereo not drawn) | 8.86%
44 | CCCCNC(=O)COC(=O)c1ccc(C)c(NC(=O)c2ccco2)c1 | 11.3%

Row | Compound | hERG current change (%, negative = inhibition) at 1uM
45 | CCN1CCN(Cc2cc(=O)oc3ccc(C)cc23)CC1 | 11.9%
46 | Cc1c(NC(=O)C(C)Oc2ccc(Br)cc2Cl)c(=O)n(-c2ccccc2)n1C (stereo not drawn) | -1.81%
47 | O=C(NC(NC(=S)Nc1ccccc1C(=O)O)C(Cl)(Cl)Cl)c1ccco1 (stereo not drawn) | 5.62%
48 | CCCCNC(=O)Cn1cnc2sc(C(=O)OCC)c(C)c2c1=O | 8.3%
49 | Cc1oc(C(C)(C)C)cc1C(=O)Nc1ccc(N2CCOCC2)cc1 | 4.63%
50 | O=C(CN1CCN(C(=O)c2ccco2)CC1)Nc1ccc(Br)cc1 | 10.5%
51 | CC(=O)Nc1ccc(NC(=O)COc2ccc(S(=O)(=O)NC(C)c3ccccc3)cc2)cc1 (stereo not drawn) | 17.5%
52 | COc1cccc(C(c2sc3nc(C)nn3c2O)N2CCN(c3ccccc3F)CC2)c1 (stereo not drawn) | 10%
53 | O=C1CSC2(CCCCC2)N1CCO | 12.4%
54 | OCCC1CN(C2CCN(c3ccccc3F)CC2)CCN1Cc1ccccc1 (stereo not drawn) | -1.66%
55 | CCC(C)N(C)C(=O)c1cc2ccccc2c(-c2ccccc2Cl)n1 (stereo not drawn) | -5.29%
56 | COc1ccc(N2CCN(c3ncnc4c3cnn4-c3ccc(C)cc3C)CC2)cc1 | 13.6%
57 | COc1ccc(F)cc1C(=O)C1CCCN(Cc2ccc(Oc3ncccn3)cc2)C1 (stereo not drawn) | -34.8%
58 | O=C(NCC(=O)N1CCN(C/C=C/c2ccccc2)CC1)c1ccc(OC(F)F)cc1 | -50.4%
59 | O=C(NCCN1CCOCC1)/C(=C\c1ccc(Br)cc1)NC(=O)c1cccs1 | -54%
60 | CCOc1ccc(OCC(=O)OCC(=O)N(CC(C)C)c2c(N)n(Cc3ccccc3)c(=O)[nH]c2=O)cc1 | 5.08%
61 | O=C(NCC1CCCO1)c1ccc(S(=O)(=O)Nc2ccccc2F)cc1 (stereo not drawn) | 7.53%
62 | COc1ccc(CN2CCCC(CNC(=O)c3ccc(F)cc3)C2)cc1OC (stereo not drawn) | -54.3%
63 | O=C(CN1CCCC1=O)NC1C2CC3CC(C2)CC1C3 (stereo not drawn) | 9.69%
64 | COc1cc(CN2CCC(Cc3ccccc3)CC2)cc(OC)c1OC.O=C(O)C(=O)O | -12%
65 | O=C(CN1CCN(c2ccc(Cl)cc2)CC1)Nc1ccc(F)c(F)c1 | -1.8%
66 | Cc1ccccc1-c1nc(CN2CCC(C(=O)NCc3ccco3)CC2)c(C)o1 | -34.7%

Row | Compound | hERG current change (%, negative = inhibition) at 1uM
67 | O=C(CSc1ccc2nnc(-c3ccccn3)n2n1)N1CCN(c2ccccc2)CC1 | -89.9%
68 | COc1ccc([N+](=O)[O-])cc1NC(=O)CSCc1ccccc1 | 13.5%
69 | CCOc1cc(/C=N/NC(=O)c2cccnc2)ccc1O | 7.47%
70 | COc1ccc(C(=O)N2CCN(CCc3ccccn3)CC2)cc1.Cl | -66.6%
71 | CCCCN1CCC(COC(=O)c2cc(Cl)c(N)c3c2OCCO3)CC1.Cl | -23.9%
72 | O=S(=O)(CCc1nnc(-c2ccc(Br)cc2)o1)c1ccc(Cl)cc1 | 6.04%
73 | CCN1/C(=C/C=C/C=C/c2sc3ccccc3[n+]2CC)Sc2ccccc21.[I-] | -37.5%
74 | Cl.Nc1nc(-c2ccc3c(c2)OCCO3)cs1 | 14.3%
75 | CCN(CC)S(=O)(=O)c1ccc(C(=O)Nc2c3c(nn2C(C)(C)C)CS(=O)(=O)C3)cc1 | 5.04%
76 | COc1ccc(NC(=O)Nc2nnc(-c3ccco3)s2)cc1 | 12.3%
77 | CCOC(=O)c1cnc2ccc(OC)cc2c1NCCc1ccc(OC)c(OC)c1 | -69.5%
78 | C=CCn1c(SCC(=O)N2CCCC2)nc2c([nH]c3ccccc32)c1=O | 5.21%
79 | Cc1cc(Cl)ccc1NC(=O)CN1CCN(C(=O)c2ccco2)CC1 | -57.1%
80 | OCCC1CN(Cc2cnc(-c3ccc(Cl)cc3)nc2)CCN1C1CCCC1 (stereo not drawn) | -62%
81 | COc1ccc(CN2CCC(C(=O)c3ccc(Cl)cc3)CC2)cc1 | -80.9%
82 | Cc1cc(Br)ccc1OCCCCN1CCCCC1.O=C(O)C(=O)O | -66.6%
83 | FCCCOc1ccc(/C=N/OCc2ccc(Cl)cc2Cl)cc1 | 9.53%
84 | C[C@@H](C(=O)OCC(=O)NCCc1ccc(S(N)(=O)=O)cc1)N1C(=O)C2CCCCC2C1=O (stereo partly drawn) | 12%
85 | O=C(C[n+]1cccc(CNC(=O)c2ccc(OC(F)F)cc2)c1)c1ccccc1.[Cl-] | 2.3%
86 | OCC1(Cc2ccc(F)cc2)CCCN(CCc2ccccc2)C1 (stereo not drawn) | -0.0287%
87 | COC(=O)C1CCN(C(=O)Cc2ccc(C)cc2)CC1 | 10.2%
